Bioassay records: PubChem, National Center for Advancing Translational Sciences (NCATS)
Most compounds without a hit are left out; they make up all but 3.8% or so of the library.
rTrxR1 inhibitor: rat TrxR1 inhibition; O89049; recombinant rTrxR1, NADPH fluorescence consumption, selenite substrate; Potency, µM (top dose mostly 114 µM), for the others: top-dose activity change, negative = inhibition, usual class: inhibitors; 390,000 tested, 1% active; AID 588453; further: nearly all actives have a fitted effect of over 65% in size
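Rat TrxR1 (90 nM in the dispensed reagent) was pre-reduced with 400 uM NADPH for 5 min at room temperature, then incubated with compound for 15 min. After 400 uM selenite was added, NADPH fluorescence (Ex 340/Em 450 nm) was followed for 8 min.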
Sfp inh: blocks B. subtilis Sfp PPTase activity; Q9F4F7; Biochemical Sfp PPTase activity, qHTS; Potency, µM, inactives show largest response in the series, negative = inhibition, hits mostly inhibitors; 310,000 tested, 3.5% active;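 further: the enzyme is Sfp with the accession as filed and its product quenches rhodamine fluorescence; 0% = enzyme reaction without inhibitor and -100% = no enzyme wells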
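Sfp 15 nM + cpd, 15 min RT; start w/ rhodamine-CoA 5 uM, BHQ-2-YbbR 12.5 uM (final); 50 mM Hepes pH 7.6, 10 mM MgCl2, 0.01% NP-40, 0.01% BSA; read 525/598 nm at 0 and 30 min.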
VDR inhibitor: blocks the human vitamin D receptor; VDR-SRC2-3 peptide fluorescence polarization, 2 h; Potency, µM, inactives show max response, negative = inhibition, most hits filed as inhibitors; 400,000 tested, 0.93% active
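Two reagent solutions held at 4 deg C in the dark were dispensed, compounds pinned at 23 nl, and the mixture incubated 2 h at room temperature. Read-out: fluorescence polarization of VDR–SRC2-3 peptide binding.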
TrxR1 substrate: rat thioredoxin reductase 1 substrate activity | O89049 | purified TrxR1 substrate turnover, NADPH consumption readout | Potency, µM (highest dose often 114 µM), without a hit: at the top dose activity change, negative = substrate turnover | 390,000 tested, 0.01% active; further: nearly all actives have a fitted effect of over 50% in size
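Rat TrxR1, dispensed at 90 nM, was prereduced with 400 uM NADPH (final) for 5 min at ~22 deg C, then incubated with compound 15 min before 400 uM selenite. A first-read NADPH fluorescence drop versus no-compound background flagged substrates.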
GLS inhibitor: blocks human kidney-isoform glutaminase activity. GLS enzymatic activity, qHTS titration. O94925. Potency, µM (doses to about 45.5 µM), without a hit: top-dose activity change, negative = inhibition, usual class: inhibitors. 410,000 tested, 0.21% active
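hKGA in 45 mM KH2PO4 (pH 8.2), 0.02% Tween-20 with compound, then 1mM L-Glutamine (stock as added) plus glutamate oxidase/HRP/Amplex red coupling mix. Fluorescence read initially and after 30 min at RT; signal change reflects glutamate formation.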
KAT2A inh: GCN5L2 (KAT2A) acetyltransferase inhibition. Q92830. GCN5L2 HAT assay, ThioGlo1 CoA-SH fluorescence. Potency, µM (series often up to 58.9 µM), without a hit: at the highest dose activity change, negative = inhibition, most hits filed as inhibitors. 390,000 tested, 0.21% active
Target sequence (Q92830 whole entry, looked up): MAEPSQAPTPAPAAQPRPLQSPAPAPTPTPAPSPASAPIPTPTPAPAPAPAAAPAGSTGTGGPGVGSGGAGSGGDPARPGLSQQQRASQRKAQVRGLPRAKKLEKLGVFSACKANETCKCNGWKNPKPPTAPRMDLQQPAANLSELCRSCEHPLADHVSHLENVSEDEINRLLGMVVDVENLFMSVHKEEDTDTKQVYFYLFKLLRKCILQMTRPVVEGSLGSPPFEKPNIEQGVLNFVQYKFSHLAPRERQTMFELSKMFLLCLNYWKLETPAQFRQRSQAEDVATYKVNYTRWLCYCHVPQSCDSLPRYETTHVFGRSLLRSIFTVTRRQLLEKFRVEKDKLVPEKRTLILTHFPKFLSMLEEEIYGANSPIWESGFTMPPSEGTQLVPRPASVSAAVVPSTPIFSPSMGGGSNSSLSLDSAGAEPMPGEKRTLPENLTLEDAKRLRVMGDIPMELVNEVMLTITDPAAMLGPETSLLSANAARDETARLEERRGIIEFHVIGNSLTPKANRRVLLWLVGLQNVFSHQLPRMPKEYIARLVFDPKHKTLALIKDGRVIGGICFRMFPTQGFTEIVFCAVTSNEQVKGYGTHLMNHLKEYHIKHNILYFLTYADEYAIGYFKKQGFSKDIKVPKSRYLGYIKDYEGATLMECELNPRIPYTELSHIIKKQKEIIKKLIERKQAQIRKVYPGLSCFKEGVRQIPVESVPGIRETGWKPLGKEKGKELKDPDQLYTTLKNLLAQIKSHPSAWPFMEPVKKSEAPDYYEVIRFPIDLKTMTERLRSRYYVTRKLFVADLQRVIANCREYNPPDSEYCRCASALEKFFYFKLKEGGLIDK
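Fluorescence readout, Ex340nm/Em540nm: ThioGlo1 (50uM final) reacts with free CoA thiol released as 20nM GCN5L2 acetylates H3(1-25) peptide (75uM) using acetyl-CoA (70uM). Compound and enzyme sat 15 min beforehand; 20 min room-temperature reaction.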
Numbers without * were called inactive; ? = inconclusive; nt = no result given; ! = not confirmed by another sample; [ ] = remark or other dose. The call rests on the fitted dose curve; in most records, active means well fitted curve in the direction sought with a large enough effect; inconclusive means small, poorly fitted or top-dose-only effect, or another doubt; inactive means no such curve, though single readings can be large; an effect the other way counts as inactive or inconclusive. Unless noted, on the % scale 0 is the no-effect control and ±100 the full control effect; potency means the concentration at half of the fitted maximal effect.

SMILES | rTrxR1 inhibitor | Sfp inh | VDR inhibitor | TrxR1 substrate | GLS inhibitor | KAT2A inh
COC(=O)C1=C(C)NC(=O)/C1=C\c1cccs1 | -38% | 17% | -23% | 6%[57.1 µM] | 8% | -9%
Cc1ccc(C(=O)/C=C/c2ccco2)c(O)c1 | -22%[57.1 µM] | 45µM* | -24% | 4%[57.1 µM] | 10% | -17%
CC(C(=O)Nc1ccc(C(=O)O)c(O)c1)N1C(=O)/C(=C\c2ccco2)SC1=S (stereo not drawn) | 26% | 50µM* | -10% | -1% | 18µM* | ?
O=C(Nc1ccccc1N1CCCC1)c1cccc(-c2cc3ccccc3oc2=O)c1 | 3% | 5% | -11% | -5% | 29% | -9%
COc1ccc(O)c(N)c1 | nt | 56µM* | nt | nt | nt | -3%
CN(C)CCNC(=O)C(=O)NCC(c1cccnc1)N1CCN(c2ccc(F)cc2)CC1 (stereo not drawn) | 0% | nt | 6% | -3% | 17% | -1%
Cc1cc2ccccc2c(=O)n1CC(=O)N1CCN(c2cccc(Cl)c2)CC1 | 3% | -3% | -8% | 6% | 3% | -3%
CC1CCN(C(=O)C(C)Sc2nc(-c3ccccc3)cc(C(F)(F)F)n2)CC1 (stereo not drawn) | -23% | 0% | -1% | -16% | 7% | -6%
Cc1cc(C(=O)NCCCN2CCN(c3cc(Cl)ccc3C)CC2)n(-c2ccccc2)n1 | 6%[57.1 µM] | 6% | 3% | 9%[57.1 µM] | 7% | -3%
CCOC(=O)CS(=O)(=O)c1ccc2ccccc2c1 | -1%[57.1 µM] | 10% | -5% | -7% | -3% | 1%
C=CCNC(=O)/C(C#N)=C/c1c(C)nn(-c2ccccc2)c1Cl | -27% | 79µM* | ? | -5% | 3% | 0%
COc1ccc2cc(C(c3nnnn3Cc3ccccc3)N3CCCCCC3)c(=O)[nH]c2c1 (stereo not drawn) | ? | ? | -6% | 16% | -24% | -2%
O=S1(=O)C=C(Sc2nc3cc(Cl)ccc3o2)c2ccccc21 | 2.8µM* | ? | ? | 8%[57.1 µM] | -4% | -9%
CCOC(=O)C1Nc2ccc(Br)cc2C2C=CCC12 (stereo not drawn) | 32µM* | 28µM* | ? | -2% | 1% | -12%
CSc1ncc(Cl)c(C(=O)Nc2c(C(=O)c3ccc(Cl)cc3)oc3ccccc23)n1 | 4% | nt | 5% | -7% | -2% | -6%
CCc1nnc(NS(=O)(=O)c2ccc(N/C=C\C(=O)c3ccc(F)cc3)cc2)s1 | -11% | 12% | 2% | -7%[57.1 µM] | 10% | -5%
C=CCn1c(SCc2nc3sc(C(=O)O)c(C)c3c(=O)[nH]2)nnc1-c1ccc(C(C)(C)C)cc1 | 7% | 28µM* | -10% | -2% | -25% | -1%
Cc1nnc(N=c2ssnc2Cl)o1 | ? | nt | ? | -13% | ? | 2.8µM*
COc1ccc(CCC(=O)NNC(=O)c2cccs2)cc1 | 26% | nt | 11% | 3% | 11% | 2%
Cc1cc(/C=C2\C=Cc3ccccc32)cc(C)c1[N+](=O)[O-] | 20µM* | nt | nt | -5% | nt | nt
O=C(CSCC(=O)N1CCCc2ccccc21)Nc1nc(-c2ccccc2)cs1 | 11%[57.1 µM] | -11% | -10% | 1%[57.1 µM] | 1% | -6%
CCN1CCN(Cc2ccc(NC(=O)c3ccc(C)c(NC(=O)c4nccnc4N)c3)cc2C(F)(F)F)CC1 | 7%[57.1 µM] | 89µM* | 11% | 5% | 6% | 0%
N#CC1=C(S)N(c2ccccc2)C(c2ccc(-c3ccccc3Cl)o2)NC1=O (stereo not drawn) | ? | 40µM* | 40µM* | -9% | 32% | -15%
Cc1sc2nc3ccc(N4CCCC4)nn3c(=O)c2c1C | -7% | 25µM* | -22% | 25% | -13% | -12%
COc1ccc(NS(=O)(=O)c2cc(NC(=O)CNC(=O)c3ccc(C)s3)ccc2Cl)cc1 | 5%[57.1 µM] | 3% | 4% | 3%[57.1 µM] | -2% | -4%
SMILES | rTrxR1 inhibitor | Sfp inh | VDR inhibitor | TrxR1 substrate | GLS inhibitor | KAT2A inh
Cc1cc(O)c(Oc2cc(C)cc(O)c2O)c(O)c1 | ? | 5µM* | -21% | 6% | ? | -8%
O=C1OC(c2ccccc2)=NC12CC2c1ccc(Cl)cc1 (stereo not drawn) | 7.9µM* | ? | 25µM* | -2% | ? | -8%
CCOc1ccc(C2Nc3cccc4cccc(c34)N2)cc1OC | 28µM* | -26% | -5% | 1% | 16% | -3%
O=C(NCc1ccc2c(c1)OCO2)c1ccc(Br)cc1 | 14% | 5% | -14% | -5% | 2% | -10%
CCOC(=O)c1ccc(NS(=O)(=O)c2ccc3[nH]c4c(c3c2)CCCCC4)cc1 | 10% | nt | 2% | -4% | -13% | 7%
CCCNC(=O)C1(C)CCCN(CC(=O)c2ccc3c(c2)OCCO3)C1 (stereo not drawn) | nt | nt | nt | nt | 1% | nt
COc1ccc(OC)c(CC(=O)Nc2ccc3c(c2)CCC3)c1 | -3% | 6% | -8% | -9% | -27% | -3%
O=C(Sc1ccc(Cl)cc1)c1ccccn1 | 1.1µM* | nt | ? | -3% | -4% | nt
Cn1cnc([N+](=O)[O-])c1Oc1ccc2ccccc2c1 | 4µM* | -14% | -11% | 11%[11.4 µM] | 3% | -5%
O=C1Nc2ccccc2C1=NN1CCCCCC1 | 8%[57.1 µM] | nt | -12% | -6% | -3% | nt
COc1cccc(OC)c1OCCN1CCC(C(=O)NC(c2ccc3c(c2)OCO3)c2ccccn2)CC1 (stereo not drawn) | nt | nt | nt | nt | 11% | nt
C=C1CCN([C@@H](Cc2ccccc2)C(=O)O)S(=O)(=O)c2ccccc21 | -5%[57.1 µM] | nt | -13% | 10%[57.1 µM] | 2% | nt
COc1ccc2cc(C(c3nnnn3CCc3ccccc3)N3CCC(O)CC3)c(=O)[nH]c2c1 (stereo not drawn) | ? | 2% | 0% | -2% | 2% | -4%
CCOC(=O)c1sc(S(C)=O)c2c1CCc1conc1-2 (stereo not drawn) | 32µM* | 40µM* | -10% | 1% | -14% | -1%
COc1ccc(-n2nc3ccccc3n2)cc1 | 0% | -20% | 6% | -4% | -3% | 2%
COC(=O)c1ccc(/C=C/c2c(-c3ccc(OC)cc3)oc3ccccc23)cc1 | 33% | -12% | -31% | 82% | 0% | -4%
COC(=O)N/N=C/C1=CCC2CC1C2(C)C (stereo not drawn) | 14%[57.1 µM] | 6% | -20% | 6% | -11% | -7%
CCCCSc1nc(O)c(C2OC(=O)c3c2ccc(OC)c3OC)c(=O)n1-c1ccccc1 (stereo not drawn) | -9% | 79µM* | -1% | -2% | -2% | -7%
O=C(c1cnccn1)N1CCC[C@@]2(CCN(c3cccc(-c4ccccc4)c3)C2)C1 | nt | -26% | 28µM* | nt | nt | -11%
